Reference: PubChem BioAssay AID1626 (SRMLSC, 2009)
Hit rate of the full screen: of about 220,000 compounds, about 2,000 (0.91%) were called active. About 2% were inconclusive and are not listed. Rule as the data show it: inconclusive = inhibition above about 80% without an active follow-up result; inactive = below that; test concentration not stated here. The list is a sample of the results. Results with a measured potency or affinity are listed apart.

Test: M. tuberculosis H37Rv growth inhibitors, H37Rv strain (AID 1626);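 also: bacteria incubated seven days before Alamar blue readout; 0% = bacteria only wells and 100% = bacteria with antibiotic wells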
Conditions: hits give high values, concentration not given here

SMILES	inhibition
CC(=O)OC(C)CS(=O)(=O)c1ccccc1 (stereo not drawn)	-4.77% (inactive)
CCN(c1cccc(C)c1)C(C(=O)Nc1ccc(OC)cc1)c1cc2c(cc1[N+](=O)[O-])OCO2 (stereo not drawn)	1.06% (inactive)
Cc1ccc(C(=O)Nc2cccnc2)cc1[N+](=O)[O-]	-3.36% (inactive)
CCc1nc(SCc2cccnc2)[nH]c(=O)c1C	-4.49% (inactive)
COc1ccc(CN2C(=O)N(c3ccc(OC)cc3)C(=O)C2CC(=O)Nc2ccccc2)cc1 (stereo not drawn)	6.5% (inactive)
CCCc1cc(=O)oc2c(CN3CCCC3)c(O)ccc12	-6.61% (inactive)
CCCCN(C)C(=O)c1ccc(CS(=O)(=O)c2ccccc2C)o1	-5.74% (inactive)
COC(=O)CN1C(c2ccccc2)=Nc2ccc(Cl)cc2C1c1ccccc1 (stereo not drawn)	0.35% (inactive)
NNC(=O)CN1C(c2cccc(Cl)c2)=Nc2ccc(Br)cc2C1c1ccccc1 (stereo not drawn)	-2.26% (inactive)
COC(=O)CN1C(c2ccc(Cl)cc2)=Nc2ccc(Cl)cc2C1c1ccccc1 (stereo not drawn)	79.4% (inactive)
COc1ccc(C2=Nc3ccc(C)cc3C(c3ccccc3)N2CC(=O)NN)cc1 (stereo not drawn)	-0.28% (inactive)
O=C1/C(=C/c2ccc(F)c(F)c2)CSc2sccc21	12.2% (inactive)
CCCCNS(=O)(=O)c1ccc2nc(-c3cccs3)cc(C(=O)NCC(OC)OC)c2c1	3.68% (inactive)
COc1ccc(NC(=O)NC23CC4CC(CC(C4)C2)C3)cc1OC	25.7% (inactive)
COC(=O)c1cccc(NC(=O)Nc2ccc(Cl)c(Cl)c2)c1	51.3% (inactive)
CCOc1ccc(NC(=O)Nc2ccc(NC(C)=O)cc2)cc1	-1.52% (inactive)
COC(=O)c1ccc(Cl)c(NC(=O)NC23CC4CC(CC(C4)C2)C3)c1	2.38% (inactive)
CCCc1cc(=O)oc2cc(C)cc(OCC(=O)O)c12	-0.53% (inactive)
COC(CNC(=O)c1cc(-c2ccncc2)nc2ccc(S(=O)(=O)N3CCOCC3)cc12)OC	-0.15% (inactive)
CN(C)CCc1nn[nH]n1	-3.39% (inactive)
COc1ccc(NC(=O)c2c(F)c(F)c(F)c(F)c2F)cc1Cl	0.77% (inactive)
COc1cc(NC(=O)c2ccc(F)cc2)c(OC)cc1Cl	6.81% (inactive)
COc1cccc(N2CCN(Cc3nc(N)nc(Nc4ccccc4)n3)CC2)c1	0.52% (inactive)
COc1ccccc1N1CCN(Cc2nc(N)nc(Nc3ccc(C)cc3)n2)CC1	48.7% (inactive)
COc1ccccc1N1CCN(Cc2nc(N)nc(Nc3ccccc3)n2)CC1	-1.85% (inactive)

SMILES	inhibition
COc1ccc(Nc2nc(N)nc(CN3CCN(c4ccc(F)cc4)CC3)n2)cc1	2.63% (inactive)
CCOC(=O)c1ccc(NC(=S)Nc2cccc(N)n2)cc1	59.5% (inactive)
CCCNc1nc2c(c(=O)[nH]c(=O)n2C)n1Cc1cccc(Br)c1	1.4% (inactive)
CCOc1ccc(NC(=O)CN2C(=O)S/C(=C/c3cccn3C)C2=O)cc1	0.02% (inactive)
CCC(C)NC(=O)CCNS(=O)(=O)c1ccc(Br)cc1 (stereo not drawn)	-4.65% (inactive)
CCn1nccc1C(=O)Nc1nccs1	-3.43% (inactive)
NS(=O)(=O)c1cccnc1Nc1cccc(C(F)(F)F)c1	3.67% (inactive)
Cc1ccc(Oc2nc(-c3cccnc3)nc3ccccc23)c([N+](=O)[O-])n1	7.05% (inactive)
c1ccc(Oc2nc(-c3cccnc3)nc3ccccc23)cc1	8.16% (inactive)
CCCC(=O)Nc1cc(C(=O)O)ccc1Sc1ccc(C)cc1	-4.31% (inactive)
COC(=O)CCC(=O)NC(=S)Nc1cc(Cl)ccc1Cl	-5.76% (inactive)
O=C(CSCc1ccccc1)Nc1ccc2c(c1)C(=O)NC2=O	-3.24% (inactive)
N#C/C(=C\c1ccc([N+](=O)[O-])cc1)c1ccccn1	7.55% (inactive)
NC(CO)(CO)COCc1ccccc1	5.19% (inactive)
O=C(/C=C/c1ccc(-c2ccccc2)o1)c1ccccc1	12.6% (inactive)
Cc1ccc(/C=C/C(=O)c2ccccc2)cc1	10.3% (inactive)
Cc1ccc(C(=O)/C=C\NCc2ccccc2)cc1	2.13% (inactive)
Cc1ccc(C(=O)/C=C/c2ccc(-c3ccc(C)cc3)o2)cc1	88.2% (inactive)
O=C(/C=C/c1ccccc1[N+](=O)[O-])c1ccc(F)cc1	49.5% (inactive)
Cc1ccc(/C=C/C(=O)c2ccc(C)cc2)cc1	3.08% (inactive)
Cc1ccc(C(=O)/C=C/C(=O)O)cc1	1.06% (inactive)
O=C(O)/C=C/c1ccccc1[N+](=O)[O-]	-15.1% (inactive)
COc1ccc(-c2[nH]n(-c3ccc([N+](=O)[O-])cc3)c(=O)c2C=NCc2ccccc2)cc1	-1.64% (inactive)
C=CCC1(NC(C)c2ccccc2)CCCCC1 (stereo not drawn)	-4.87% (inactive)
O=C(Nc1ccc(-c2noc(COc3ccccc3Cl)n2)cc1)c1ccco1	0.69% (inactive)

SMILES	inhibition
COc1cc(/C=C2/SC(=O)N(Cc3ccccc3Cl)C2=O)ccc1OCc1ccncc1	3.75% (inactive)
COCCNC(=O)C(c1ccncc1)N(C(=O)c1sc(C)nc1C)c1cccc(C)c1 (stereo not drawn)	-4.16% (inactive)
Cc1ccc(NC(=O)c2cc3c(=O)oc4ccc(C)cc4c3s2)nc1	-3.16% (inactive)
Cc1ccc2c(c1)CC1(CN2C)C(=O)NC(=O)N(CCc2ccccc2)C1=O (stereo not drawn)	-6.53% (inactive)
Cc1oc(CC(C)C)cc1C(=O)Nc1cccc2ccccc12	-8.7% (inactive)
Cn1c(=O)[nH]c(=O)c2c1nc(SCC(=O)Nc1ccccc1)n2Cc1ccccc1	4.62% (inactive)
CCn1c(-c2cccnc2Cl)nc2cc(Cl)c(Cl)cc21	13.1% (inactive)
CCOCCCn1c(=S)[nH]c2cc(C(=O)N3CCN(C)CC3)ccc2c1=O	-9.01% (inactive)
CCc1ccc(NC2CC(=O)N(CCc3ccc(OC)c(OC)c3)C2=O)cc1 (stereo not drawn)	6.46% (inactive)
O=C(/C=C/NNC(=O)c1ccc(Cl)cc1)c1ccccc1	2.77% (inactive)
O=C(/C=C/Sc1ncn[nH]1)c1ccc(Cl)cc1	6.21% (inactive)
CCC(=O)NCCCc1nc(-c2ccccc2)no1	-4.65% (inactive)
COc1ccccc1N1CCN(C(=O)Cn2nc3n(C)c4ccccc4n3c(=O)c2=O)CC1	0.2% (inactive)
COc1ccccc1NCC(=O)n1nc(C)cc1C	-3.99% (inactive)
Cc1occc1-c1nnc(SCC(=O)Nc2ccccn2)o1	10% (inactive)
O=C(CSc1nc2ccccc2o1)c1ccccc1	9.75% (inactive)
O=C(CSc1nc2ccccc2o1)Nc1nncs1	2.93% (inactive)
Cc1occc1-c1nnc(SCC(=O)NCCc2ccccc2)n1Cc1ccccc1	-7.81% (inactive)
CCS(=O)(=O)c1ccc2oc(SCC(=O)NCCc3ccccc3)nc2c1	3.18% (inactive)
O=C(CSc1nc2ccccc2o1)Nc1ccccc1	-0.33% (inactive)
COc1ccc(CCNC(=O)CSc2nc3ccccc3o2)cc1	96.4% (inactive)
Cc1ccc(-c2csc(NC(=O)CSc3nc4ccccc4o3)n2)cc1	65.3% (inactive)
Cc1ccc(NC(=S)Nc2cc(C)on2)cc1	4.76% (inactive)
COc1ccc(NC(=O)C2CCCN(S(=O)(=O)c3cccc4nonc34)C2)cc1OC (stereo not drawn)	0.88% (inactive)
CCOC(=O)c1c(-c2ccc(C)s2)csc1N	3.65% (inactive)

SMILES	inhibition
Cc1nc2c(C#N)cnn2c2c1CCNN2C	-8.46% (inactive)
COc1ccccc1-c1cc(C(=O)N2CCN(c3ccc(F)cc3)CC2)no1	4.4% (inactive)
Cc1cccc(NC(=O)NNS(=O)(=O)c2ccc(F)cc2)c1	7.42% (inactive)
O=C(CN1CCN(C(=O)c2ccco2)CC1)N1CCc2[nH]c3ccccc3c2C1	7.26% (inactive)
COc1ccc(C2CC(=O)C3=C(C2)Nc2ncnn2C3c2ccccc2)cc1 (stereo not drawn)	-8.64% (inactive)
O=C(CSc1nc2ccccc2o1)Nc1nc2ccccc2s1	-3.19% (inactive)
Cc1nnc(NC(=O)CSc2nc3ccccc3o2)s1	-1.02% (inactive)
Cc1ccccc1Cn1nnc(-c2ccc(C(=O)O)cc2)n1	-5.85% (inactive)
Nc1nc(-c2ccc3c(c2)OCCO3)cs1	78.2% (inactive)
N#Cc1cncc(-c2ccc3c(c2)OCCOCCOCCOCCOCCO3)n1	5.9% (inactive)
Cc1ccc(-n2ncc3c2ncn2c(C)nnc32)cc1C	14.5% (inactive)
NC(=O)c1ccc(-c2csnn2)cc1	0.58% (inactive)
CC(C)(C)C(=O)Nc1ccc(-c2csnn2)cc1	-0.28% (inactive)
Cc1ccc(NC(=O)C(C)OC(=O)c2ccc(NS(=O)(=O)c3ccc(F)c(F)c3)cc2)cc1 (stereo not drawn)	-2.38% (inactive)
Cc1nc2c(c(=O)n1CCC(C)C)c1nc3ccccc3nc1n2CC1CCCO1 (stereo not drawn)	2.15% (inactive)
CC1CCN(S(=O)(=O)c2cccc(-c3cn4cc(Cl)ccc4n3)c2)CC1	-1.37% (inactive)
O=C(O)CCN1C(=O)C2C3c4ccccc4C(c4ccccc43)[C@@H]2C1=O (stereo partly drawn)	-2.72% (inactive)
Cc1ccccc1-n1nc(C)c2c1N=C1C(Cl)=CC(Cl)=CN1C2c1ccc(C(=O)O)cc1 (stereo not drawn)	-4.15% (inactive)
CC(=O)Nc1ccc(NC2=Nc3ccccc3N3C2=Nc2c(c(C)nn2-c2ccccc2)C3c2ccccc2)cc1 (stereo not drawn)	75.1% (inactive)
CCCc1nnc(NC(=O)OCC)s1	4.01% (inactive)
CC(NC(=O)C1CC1)C(c1cccs1)N1CCOCC1 (stereo not drawn)	4.47% (inactive)
O=C(CSc1nnc(Cc2ccccc2)o1)c1ccc(F)cc1	6.24% (inactive)
Cn1c(NC(=O)/C=C/c2ccco2)cc(=O)n(C)c1=O	-0.44% (inactive)
